Compound activity from PubChem.
RBX1-CUL1 inh: inhibitors of human ROC1-CUL1 ubiquitin ligase activity | P62877+Q13616 | in vitro K48 di-Ub FRET, acceptor:donor ratio, 45 min | inhibition, % at 10 µM | actives 0.6% (n = 140,000); in the data active means inhibition above about 25%
Target sequence (P62877 whole entry, looked up): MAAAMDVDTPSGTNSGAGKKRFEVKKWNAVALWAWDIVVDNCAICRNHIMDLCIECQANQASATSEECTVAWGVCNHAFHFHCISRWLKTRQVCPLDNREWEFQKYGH
Target sequence (Q13616 whole entry, looked up): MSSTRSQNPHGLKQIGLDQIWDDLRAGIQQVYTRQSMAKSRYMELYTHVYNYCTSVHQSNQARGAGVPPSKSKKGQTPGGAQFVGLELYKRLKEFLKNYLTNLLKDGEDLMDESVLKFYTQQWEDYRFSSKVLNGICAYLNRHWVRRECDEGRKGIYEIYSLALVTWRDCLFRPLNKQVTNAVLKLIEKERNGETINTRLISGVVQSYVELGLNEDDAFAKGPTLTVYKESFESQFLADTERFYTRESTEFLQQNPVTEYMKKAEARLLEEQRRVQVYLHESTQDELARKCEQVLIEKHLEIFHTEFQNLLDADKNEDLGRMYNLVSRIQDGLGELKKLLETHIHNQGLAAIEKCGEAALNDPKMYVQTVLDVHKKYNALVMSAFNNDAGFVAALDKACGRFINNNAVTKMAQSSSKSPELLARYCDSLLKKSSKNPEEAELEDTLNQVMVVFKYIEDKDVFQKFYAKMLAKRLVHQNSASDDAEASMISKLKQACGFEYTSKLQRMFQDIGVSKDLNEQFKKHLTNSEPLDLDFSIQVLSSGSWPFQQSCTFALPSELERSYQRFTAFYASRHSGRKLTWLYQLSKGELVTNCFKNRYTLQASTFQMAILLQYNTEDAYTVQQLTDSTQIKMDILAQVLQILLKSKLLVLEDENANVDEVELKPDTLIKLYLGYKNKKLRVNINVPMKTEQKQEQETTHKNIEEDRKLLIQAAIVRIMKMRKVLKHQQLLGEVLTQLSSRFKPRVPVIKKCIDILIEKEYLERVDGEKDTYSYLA
Large screens that a line does not name were inactive. The sample as a whole holds a higher share of hits than the screen did.

O=C1c2ccccc2C(=O)C1C(c1ccc(F)cc1)c1ccc(F)cc1	none
C=CCN1C(=O)/C(=C\c2ccc(N(C)C)cc2)N=C1SCC(=O)Nc1ccccc1	none
O=C1C(=Nc2ccc(F)cc2)C(N2CCOCC2)C(=O)c2ccccc21 (centres undefined)	RBX1-CUL1 inh 50
O=S(=O)(NCCSCc1c(Cl)cccc1Cl)c1cccs1	none
N#CC1=CC2CCCCCCC2=NC1=S (centres undefined)	none
CC(/C=C/c1ccco1)=N/NC(=O)c1ccccc1Cl	none
CC1=NN(c2cccc3ccccc23)C(=O)C1C=Nc1ccc(C(=O)O)c(O)c1 (centres undefined)	none
Cc1ccc(S(=O)(=O)N2N=C(c3ccco3)CC2c2ccco2)cc1 (centres undefined)	none
CCOc1cc(/C=C2\SC(=S)N(c3ccccc3)C2=O)ccc1OCc1ccc(Cl)cc1Cl	none
CCC(C)c1cc(Cc2cc(C(C)CC)cc(C(=O)O)c2O)c(O)c(C(=O)O)c1 (centres undefined)	RBX1-CUL1 inh 80
C=CCNC(=O)C1CCN(c2nc(-c3ccccc3)nc3c2CCC3)CC1	none
O=C1C(=O)C(C(=O)/C=C/c2cccc(Cl)c2)C=C(Br)C=C1Br (centres undefined)	RBX1-CUL1 inh 87
COc1cccc(C2OC3(C(=O)c4ccccc4C3=O)C3C(=O)N(c4ccc(Br)cc4)C(=O)C23)c1 (centres undefined)	none
CC(C)n1cc(NC(=O)c2ccc(C3CCCN3)s2)nn1 (centres undefined)	none
Cc1cccc(CS(=O)(=O)Nc2c(C)cccc2C)c1	none
CCOC(=O)c1c2c(n(C)c1CNC(C)C)C(=O)C(=O)c1ccc(Br)cc1-2	RBX1-CUL1 inh 98
COc1cc(NC(=O)/C=C\c2ccc(C)o2)c(OC)cc1Cl	none
CC(=O)/C(N)=N/Nc1ccccc1	none
O=C1NN(c2ccc(Cl)c(Cl)c2)C(=O)/C1=C/c1ccc(Cl)cc1Cl	none
CSc1ccc(C2N(c3ccc(C)cc3)CCN2c2ccc(C)cc2)cc1	none
CN(CCC(=O)/C=C/c1ccc(Cl)c(Cl)c1)CCc1ccc2c(c1)OCO2	RBX1-CUL1 inh 82.6
CCOC(=O)C1C(=O)/C(=C\N2CCCCC2)N=C1C (centres undefined)	none
O=C(CN1C(=O)S/C(=C/c2ccc(O)c(Br)c2)C1=O)Nc1cccc2ccccc12	none
CCC1CN(Cc2ccc(OC)cc2OC)Cc2cc(OC)ccc2O1 (centres undefined)	none
Cn1c(NCCN)nc2c1c(=O)n(Cc1ccccc1)c(=O)n2C	none
COCn1c(C(=O)c2ccccn2)cc2ccccc21	none
COC(=O)c1sccc1NS(=O)(=O)c1cccs1	none
COc1cc(Cl)c(C)cc1NC(=O)CSc1ncc(S(=O)(=O)c2ccc(C(C)(C)C)cc2)c(=O)[nH]1	RBX1-CUL1 inh 53
CCOc1ccc(Br)cc1/C=C1/C(=O)NN(c2ccc(I)cc2)C1=O	none
CCOc1cc(C2C(C(=O)c3cc4ccccc4o3)C(=O)C(=O)N2c2nnc(SCc3ccccc3Cl)s2)ccc1O (centres undefined)	RBX1-CUL1 inh 33
CCOC(=O)c1sc(N2C(=O)C=CC2=O)c(C#N)c1C	RBX1-CUL1 inh 72
Cc1cccc(OCCCOc2ccccc2/C=C2\C(=O)NN(c3ccccc3)C2=O)c1	RBX1-CUL1 inh 32
CCCCCCCCCCOc1ccc(N=CC=Nc2ccc(OCCCCCCCCCC)cc2)cc1	none
N#Cc1ccc(NN2C(=O)c3cc(Cl)c(Cl)cc3C2=O)c([N+](=O)[O-])c1	none
NC(=O)N=Nc1c(O)[nH]c2ccc(Br)cc12	none
COc1ccc(CNS(=O)(=O)Cc2ccc(F)cc2)cc1	none
CCOC(=O)COc1c(I)cc(/C=C2/SC(=Nc3ccc(OC)cc3)NC2=O)cc1OC	none
O=C(Nc1ccc(-c2cccc(F)c2)cc1)C1CCCN(C(=O)c2ccoc2)C1 (centres undefined)	RBX1-CUL1 inh 92.3
c1ccc(-c2cc(N3CCCCC3)ncn2)cc1	none
c1ccc2oc(SCCCCCCSc3nc4ccccc4o3)nc2c1	none
O=C1O[C@@H]2CN(S(=O)(=O)N3CCCC3)C[C@@H]2N1Cc1ccccn1	none
CCN=C1CC=CC=C(C(=O)/C=C/c2ccc(C(F)(F)F)cc2)C1=O	none
O=C1S/C(=C\c2ccccc2)C(=O)N1Cc1ccc(F)cc1	none
CC1(C)CC(=O)C(C(c2ccccc2OC(=O)c2ccccc2)C2C(=O)CC(C)(C)CC2=O)C(=O)C1	none
CC(=O)Nc1cc(C(=O)NCc2nc(-c3ccccc3)cs2)cc2ncn(CCc3ccccn3)c12	none
c1ccc(-n2nnnc2-c2nnnn2-c2ccccc2)cc1	none
CCc1nn2c(N)c(C=C3C=C(Cl)C(=O)C(Cl)=C3)c(=O)nc2s1	none
CCOCN(C(=O)Cn1c(CCCO)nc2ccccc21)c1c(C)cccc1CC	none
O=C(Nc1ccc2scnc2c1)c1ccc(C2CCCN2)s1 (centres undefined)	RBX1-CUL1 inh 99
O=C(CSc1n[nH]c(-c2ccccc2)n1)c1ccc(O)c(O)c1	RBX1-CUL1 inh 27
Cc1ccccc1Cn1nnc2c1C(=O)c1ccccc1C2=O	none
CC1(C)C(=O)NCCN1C(=O)CC(c1cccc(O)c1)c1cccc(Cl)c1 (centres undefined)	none
CCOc1cc(/C=C2\C(=O)NN(c3ccccc3)C2=O)ccc1OCc1c(F)cccc1Cl	none
COc1cc(C2C3=C(CC(C)(C)CC3=O)N(Nc3ccccc3)C(=N)C2C#N)ccc1OCc1ccccc1 (centres undefined)	none
O=C1SC(SCc2ccccc2Cl)=N/C1=C\C=C\c1ccco1	RBX1-CUL1 inh 88
O=c1[nH]cccc1-c1ccc[nH]c1=O	none
Cc1cnc(SCc2ccccn2)nc1C1CCCN(CCCc2ccccc2)C1 (centres undefined)	none
Cc1ccc(CNC(=O)N=C2CN(CC(C)C)C(=O)c3ccccc32)cc1	none
CC1CC(C)CN(CC(=O)Nc2cccc3ccccc23)C1 (centres undefined)	none
O=C1c2ccccc2-c2nc3ccc(Cl)cc3nc21	none
CSc1nc(N)nc(SCc2ccccc2Cl)c1C#N	none
COc1ccc(NC(=O)C2C(C)=Nc3ncnn3C2c2ccc[nH]2)cc1 (centres undefined)	none
COc1cc(Br)c(Br)c(C=Nc2ccc(NC(=O)c3ccccc3Br)cc2)c1O	none
COCCCNc1nc2c(c(=O)n(C)c(=O)n2C)n1Cc1ccccc1	none
CCOc1ccccc1CNc1ccc(N2CCOCC2)cc1	none
O=C(CCN1C(=O)c2ccccc2C1=O)N1CCN(CCO)CC1	none
O=C(CN(Cc1ccccc1)S(=O)(=O)c1ccccc1)NCc1ccccn1	none
O=C(Oc1cc(=O)n(-c2ccccc2)c2c1CCCC2)c1ccccc1	none
COc1cc(-c2cc(C(=O)O)c3c(ccc4ccccc43)n2)ccc1OCCCC#N	none
CC12CN3CC(C)(CN(C1)C3c1ccccc1Cl)C2O (centres undefined)	none
O=C1NC(=O)N(c2ccccc2F)C(=O)/C1=C/c1cccn1-c1ccc(Br)cc1	none
CCOc1cc(NC(=O)C(C(F)(F)F)C(F)(F)F)c(OCC)cc1NC(=O)c1ccccc1	RBX1-CUL1 inh 67
Cc1cc(/C=C2/SC(=O)N(CC(=O)Nc3ccccc3F)C2=O)c(C)n1C	none
CCOC(=O)c1ccc(-n2c(C)cc(/C=C3\SC(=Nc4ccc(Cl)cc4)NC3=O)c2C)cc1	none
CCOC(=O)c1c(NC(=O)CCC(=O)O)sc(C)c1-c1ccc(CC(C)C)cc1	RBX1-CUL1 inh 91
C=CCSc1nc2ccccc2c(=O)[nH]1	none
COC(=O)C1=NNC2(C)C(=O)N(c3ccc(Cl)cc3)C(=O)C12 (centres undefined)	none
CCCN1CCCC1C(=O)Nc1ccc(-c2cscn2)cc1 (centres undefined)	none
CCSc1nnc(NC(=O)c2cc([N+](=O)[O-])cc([N+](=O)[O-])c2)s1	none
COC(=O)c1cc(Br)ccc1Cl	none
CCCCC(CC)C(=O)Nc1cc(C(F)(F)F)cc(C(F)(F)F)c1 (centres undefined)	none
Nc1c(Br)ccc2nsnc12	RBX1-CUL1 inh 104
CCN=C1CC=CC=C(C(=O)/C=C/c2ccccc2Cl)C1=O	none
